Values without a mark were called inactive. Activity calls are given as the source filed them.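 Rule for the calls: active = inhibition above the hit cutoff set in the earlier primary screen (cut at about 27% in these data); inactive = the rest.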

For orientation: inhibition means the change of the read-out against control, counted positive when it falls.

For this assay, the target named is Protein phosphatase methylesterase 1 (Homo sapiens) (UniProt Q9Y570). Briefly: human PME-1 methylesterase inhibition confirmation – biochemical, fluorescence polarization, FP-Rh probe, triplicate (AID 2171).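 Note: 0% = enzyme with DMSO and 100% = wells lacking PME-1.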 Conditions: recombinant PME-1, FP-Rh probe fluorescence polarization; at 5.9 µM; active compounds read high. (In fluorescence polarisation assays a small probe gives low polarisation when free and higher when bound to something large.)
Sequence of Protein phosphatase methylesterase 1 (Homo sapiens) (Q9Y570 whole entry, looked up): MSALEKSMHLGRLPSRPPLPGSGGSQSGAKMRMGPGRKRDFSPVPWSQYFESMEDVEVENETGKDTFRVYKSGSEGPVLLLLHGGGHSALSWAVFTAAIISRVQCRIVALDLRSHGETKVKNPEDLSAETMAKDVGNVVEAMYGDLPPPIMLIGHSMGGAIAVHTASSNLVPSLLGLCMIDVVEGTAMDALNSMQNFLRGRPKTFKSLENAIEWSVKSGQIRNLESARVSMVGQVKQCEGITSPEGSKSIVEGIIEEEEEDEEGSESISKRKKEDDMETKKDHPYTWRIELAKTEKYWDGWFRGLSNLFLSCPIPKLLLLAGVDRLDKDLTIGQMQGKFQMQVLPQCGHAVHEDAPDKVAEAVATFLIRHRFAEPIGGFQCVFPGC
Consider `COc1cc(/C=C/c2ccc3cccc(O)c3n2)ccc1O`, for which the inhibition is 53.6% (active).
As to `CCCN(CC(=O)Nc1ccccc1C)C(=O)COC(=O)CSc1ccc([N+](=O)[O-])cc1`, the inhibition was 17.4%.
To `Cc1c(C(=O)O)cccc1-c1ccc(/C=N/Nc2ccc(Br)cc2)o1` belongs 39.6% (active).
With `Cc1ccccc1NC1=C/C(=N\S(=O)(=O)c2ccc(C(=O)O)cc2)c2ccccc2C1=O` the figure was 40% (active).
Take `CCn1cc(C(=O)NCCCN2CCCC(C)C2)c(=O)c2cc(S(=O)(=O)N(C)C3CCCCC3)ccc21` (stereo not given): the inhibition is 45.2% (active).
`Fc1cccc2sc(Nc3nc4cc5c(cc4s3)OCO5)nc12`: the inhibition is 76.3% (active).
With `COc1cc(/C=C2/C(=O)c3cccc([N+](=O)[O-])c3C2=O)c(Br)cc1O` the figure was 16.7%; with `Cc1cc2c(N=O)c(NO)ccc2[nH]1`, 33.3% (active).
To `Cc1ccc(-n2[nH]c(C)c(/C=N/Nc3ccc([N+](=O)[O-])cc3[N+](=O)[O-])c2=O)cc1C` belongs 33.5% (active).
To `COc1ccc(/C=N/Nc2cc(C)nc(-n3nc(C)cc3C)n2)c(OC)c1` belongs 41.6% (active); to `COc1ccc(-c2cc(C(=O)N3CCN(C(=O)c4ccccc4F)CC3)[nH]n2)cc1`, 21.7%; to `Cc1ccc2nsnc2c1NS(=O)(=O)c1c(C)ccc2nsnc12`, 22.3%.
`C=CCc1cccc(/C=N/NC(=O)CNc2cccc3ccccc23)c1O`: the inhibition is 17.8%.
With `O=C(Nc1cccc(C(F)(F)F)c1)c1ccc2nc(-c3ccco3)c(-c3ccco3)nc2c1` the figure was -3.36%; with `CCC(C)c1ccc(S(=O)(=O)N2CCN(C(=O)COc3ccc4c(C)cc(=O)oc4c3)CC2)cc1` (stereo not given), 0.33%.
With `Cn1c(=O)c(Nc2ccc(Cl)cc2)c2c3c(cccc31)C(=O)c1ccccc1-2` the figure was 62.5% (active).
To `COc1cc2nc(Nc3ccc(C)c(Cl)c3)nc(N)c2cc1OC` belongs 49.4% (active); to `COc1cc2c(C#N)c(N3CCN(c4ccccc4OC)CC3)nc(N)c2c(N)n1`, 78% (active).
In the case of `Cc1cccc(NC(=S)N/N=C/c2c[nH]c3ccccc23)c1`, the inhibition was 33.3% (active).
To `Cn1c2ccccc2c2cc(/C=N/NC(=O)c3cc(O)ccc3O)ccc21` belongs 40.5% (active); to `CC1(C)CC(=O)C2=C(C1)N1C(=C(C#N)C2c2ccc(Cl)cc2)N=C(N)c2ccccc21` (stereo not given), 44% (active).
Regarding `CC(C)Nc1nnc(SCC(=O)Nc2ccc3c(c2)C(=O)c2ccccc2C3=O)s1`, the inhibition is 36.4% (active).
Turning to `COc1ccc(N2CCN(C(=O)C3CCN(S(=O)(=O)c4ccc(F)cc4)CC3)CC2)cc1`, the inhibition was 59.1% (active).
To `Cc1ccc(-c2c(C(=O)N/N=C/c3c[nH]c4ccccc34)nnn2-c2nonc2N)cc1` belongs 21.9%; to `CC(C)c1ccc2[nH]c(O)c(N=NC(=O)c3cccc(S(=O)(=O)N4CCCCC4)c3)c2c1`, 58.3% (active); to `O=C1Nc2ccccc2/C1=N\N=C\C1=C(N2CCOCC2)C(=C\c2ccccc2)/CC1`, 24%.
With `N[C@H](CSCc1ccccc1)C(=O)Nc1ccc([N+](=O)[O-])cc1` the figure was -1.96%; with `CN(C)S(=O)(=O)c1cccc(NC(=S)NNC(=O)c2cc3ccccc3cc2O)c1`, -1.97%; with `COc1cc(/C=C2\CCC/C(=C\c3ccc(O)c(OC)c3)C2=O)ccc1O`, 39.5% (active).
As for `CC(C)S(=O)(=O)c1csc(NC(=O)Nc2cccc([N+](=O)[O-])c2)c1Cl`, the inhibition is -58.5%.
With `Cc1ccsc1C=Nc1ccc(O)cc1` the figure was 3.81%.
To `Cc1cc(NC(=O)CSc2nc3ccccc3c(=O)n2C2CCCC2)no1` belongs 3.59%.
In the case of `CCCCCCCCCCCCCCCC[n+]1ccc(/C=N/O)cc1`, the inhibition was 60.4% (active).
With `CCc1ccc(S(=O)(=O)/N=C2\C=C(Nc3ccc(C(=O)O)cc3)C(=O)c3ccccc32)cc1` the figure was 33.3% (active); with `COC(=O)/C(=C(O)\C=C\c1ccccc1[N+](=O)[O-])c1nc2ccccc2[nH]1`, 21.9%.
With `CC1=CC(C)(C)N2C(=O)C(=Nc3ccc(O)cc3)c3cccc1c32` the figure was 4.13%.
Regarding `Cc1ccc(/C=N/Nc2ccnc3cc(Cl)ccc23)c(C)c1`, the inhibition was 53.3% (active).
Regarding `O=C(OCCN(C1=NS(=O)(=O)c2ccccc21)c1ccc(Cl)cc1)c1ccco1`, the inhibition is 20.6%.
To `CCn1c(=O)c2cc(C(=O)Nc3ccc(OC)cc3OC)sc2c2ccccc21` belongs 21.5%; to `COC(=O)c1ccc(NC(=O)Nc2ccc(OC)cc2)cc1`, 23.2%.

(Values after PubChem BioAssay.)
